# Reference: PubChem BioAssay (NCI)
# The panel holds about 79,000 compounds, 15% with a hit somewhere; the sample as a whole holds those more often. Values without a mark were called inactive. Active and inactive are the calls of the source. No stated cut-off is given here; in the data, active means growth inhibition above about 70%; inactive means the rest.
# Experiment: NCI Yeast Anticancer Drug Screen. Data for the rad50EPP+ strain (AID 151);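 further: 0% = growth of vehicle-treated control cultures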
# Settings: S. cerevisiae rad50 mutant strain, stronger effect = higher value
# Experimental: Growth inhibition of yeast strains with defined genetic alterations is measured as a screen for potential anti-cancer activity. Selected strains with alterations in DNA damage repair or cell cycle control were exposed to compounds and growth inhibition was measured relative to vehicle treated controls. The strain used in this assay is rad50EPP+
Structure (SMILES),growth inhibition (at 1.2 µM),growth inhibition (at 3.7 µM),growth inhibition (at 11.0 µM),growth inhibition (at 33.0 µM),growth inhibition (at 100.0 µM)
O=C(NNC(=O)OCC(Cl)(Cl)Cl)OCC(Cl)(Cl)Cl,0%,-2%,-1%,0%,11%
CCC1(O)C(=O)OCc2c1cc1n(c2=O)Cc2cc3cc(Cl)ccc3nc2-1 (stereo not given),92% (active),93% (active),94% (active),92% (active),88% (active)
Nc1ccccc1C(=O)OCCc1ccccc1,-23%,-9%,13%,22%,73% (active)
Cc1ccc2c(c1N)C(=O)c1ccccc1C2=O,22%,45%,69%,78% (active),76% (active)
CCCCCCCCCC[Se]C#N,4%,6%,23%,76% (active),97% (active)
COC(=O)C1C2c3ccccc3C(c3ccccc32)C1C(=O)OC (stereo not given),4%,5%,4%,7%,10%
C[C@]12CCC(=O)C=C1CC[C@@H]1C2CC[C@@]2(C)C1CC[C@@H]2OC(=O)C12OC1CCC2=O (stereo not given in full),9%,25%,69%,94% (active),97% (active)
CN(CCc1ccc(Br)cc1)CCN1CCCCC1,-1%,0%,-1%,0%,6%
